Out of some 230,000 compounds screened, about 1,000 (0.43%) were called active. Where a call stands in place of a potency, no number is given. Calls follow the shape of the dose curve; as a rule, active = well fitted inhibition curve with a large enough effect (not every such curve was filed as active); inactive = no such curve, though single readings can be large or run the other way. The full list was thinned out, with actives kept by preference.
Each molecule was assayed against Guanine nucleotide-binding protein G(i) subunit alpha-1 (Homo sapiens) (UniProt P63096) (assay: qHTS Assay for Inhibitors of RGS12 GoLoco Motif Activity (Red Fluorophore)). Conditions: Gai1:RGS12 GoLoco peptide FP, rhodamine, 10 min; series mostly up to 61.6 µM.
Also: nearly all actives have a fitted effect of over 30% in size.
Potency is read from the fitted curve at half-maximal effect.

Sequence of Guanine nucleotide-binding protein G(i) subunit alpha-1 (Homo sapiens) (P63096 whole entry, looked up): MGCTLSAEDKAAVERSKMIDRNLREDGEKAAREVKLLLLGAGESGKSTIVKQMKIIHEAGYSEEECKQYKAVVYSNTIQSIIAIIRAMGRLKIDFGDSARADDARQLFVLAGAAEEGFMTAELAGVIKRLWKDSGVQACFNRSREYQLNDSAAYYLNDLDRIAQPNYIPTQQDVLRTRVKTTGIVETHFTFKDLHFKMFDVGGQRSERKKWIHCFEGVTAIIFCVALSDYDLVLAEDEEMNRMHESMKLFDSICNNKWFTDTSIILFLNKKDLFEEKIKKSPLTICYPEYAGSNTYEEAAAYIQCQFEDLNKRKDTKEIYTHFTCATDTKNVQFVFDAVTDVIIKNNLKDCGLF

Structure (SMILES) | Potency
CCOC(=O)C1=C(C(=O)OCC)C(C(=O)OCC)N(S(=O)(=O)C(F)(F)F)c2ccccc21 (stereo unspecified) | inactive
O=c1[nH]c2cccnc2n1-c1ccc([N+](=O)[O-])cc1 | inactive
CCS(=O)(=O)N1Cc2ccccc2CC1C(=O)Nc1nc2ccc(F)cc2s1 (stereo unspecified) | inactive
CCOC(=O)C1=C(C)c2ccccc2OC1(C)C(=O)OCC (stereo unspecified) | inactive
Cc1ccc(NC(=O)CN2CCCCC2)c2c1CC(C)(C)O2 | inactive
O=C(NCc1ccco1)O[C@@H]1C(=O)c2cc(Br)ccc2O[C@H]1c1ccc2c(c1)OCO2 | inactive
Cc1cc(C(=O)NNC(=S)Nc2ccccc2C)cs1 | inactive
Cc1cccc(N2C(=O)SC(SC(=Nc3ccccc3)Nc3ccccc3)C2=O)c1 (stereo unspecified) | inactive
O=C(CSc1ncnc2c1cnn2CCc1ccccc1)Nc1ccc(F)cc1 | inactive
COc1ccc(-c2csc3nc(-c4ccccc4F)oc(=O)c23)cc1OC | inactive
Cc1cc(C)cc(NC(=S)NCc2ccc(F)cc2)c1 | inactive
COc1ccc(-c2c(C)cc3oc(=O)cc(-c4ccccc4)c3c2C)cc1C=O | inactive
CC(C)=CCC[C@]1(C)[C@@H](CC=C(C)C)C[C@@]2(CC=C(C)C)C(=O)[C@]1(C(=O)C(C)C)C(=O)C(CC=C(C)C)=C2O | inactive
CCOC(=O)N1CCN(Cc2nc3ccc([N+](=O)[O-])cc3c(=O)n2-c2cccc(OC)c2)CC1 | inactive
Cc1ccc(S(=O)(=O)c2ccc(Oc3ccccc3)cc2)cc1 | inactive
Cc1ccc(-c2ncc(Cl)cc2-c2ccc(S(C)(=O)=O)cc2)cn1 | inactive
COc1ccc(/C=C/C2=CC(C)(C)NC(=S)N2)c(OC)c1 | inactive
CN(c1ccccc1)S(=O)(=O)c1cc(C(=O)Nc2nc3ccccc3[nH]2)ccc1Cl | inactive
Cc1ccccc1CC1(CO)CCCN(Cc2ccc3c(c2)OCCO3)C1 (stereo unspecified) | inactive
COc1cccc([C@@H]2Oc3ccc(Br)cc3C(=O)[C@H]2OC(=O)NCCc2ccc(OC)c(OC)c2)c1 | inactive
Cc1ccccc1CN(c1ccc(C(=O)NCC2CCCO2)cc1)S(C)(=O)=O (stereo unspecified) | inactive

Structure (SMILES) | Potency
COC(=O)c1ccccc1NC(=S)NC(=O)c1ccccc1F | inactive
CCOC(=O)Nc1ccccc1N1C(=O)c2ccccc2C1=O | inactive
CCOC(=O)c1ccc(NC(=O)Cn2cnc3cc(C)c(C)cc32)cc1 | inactive
O=C1NC(c2ccc(-c3ccccc3[N+](=O)[O-])o2)C(C(=O)c2ccc(Cl)cc2)C(O)(C(F)(F)F)N1 (stereo unspecified) | inactive
CC(C)c1cnc(NC(=O)Cc2ccccc2)s1 | inactive
CC(O)COc1ccccc1 (stereo unspecified) | inactive
O=C(C1=C[C@H](C2CC2)C[C@H](OCc2ccc(CO)cc2)O1)N1CCN(Cc2ccccc2)CC1 | inactive
CC(C)[C@@H]1NC(=O)[C@H](Cc2ccccc2)NC(=O)[C@@H](CC(=O)O)NC(=O)CNC(=O)[C@H](CCCNC(=N)N)NC1=O | inactive
COc1ccc(-c2nc(-c3ccccc3)oc2Nc2ccc3ccccc3c2)cc1 | inactive
NC(=O)c1sc(-c2ccsc2)cc1N | inactive
Cc1ccc(C2=C/C(=C\c3cccnc3)C(=O)O2)cc1 | 0.794 µM (active)
Cc1ccnc(SCC(N)=O)n1 | inactive
O=C(Nc1ccc(N2CCOCC2)cc1)c1ccc(-c2ccccc2[N+](=O)[O-])o1 | inactive
O=C(CC1SC(=Nc2ccccc2)N(Cc2ccccn2)C1=O)Nc1cccc(Cl)c1 (stereo unspecified) | inactive
CC(C)S(=O)(=O)c1csc(NC(=O)Nc2ccc(Cl)cc2)c1Cl | inactive
CCCCOC(=O)Cn1c(=O)n(CC(=O)OCCCC)c2cc(C)ccc21 | inactive
Oc1ccc(CNc2ccccc2O)cc1 | inactive
O=C(OCc1ccccc1)c1ccc(O)cc1 | inactive
O=C(C/C(=N\NC(=O)c1ccccc1Br)C(F)(F)F)c1cccs1 | inactive
CC(C)(C)NC(=O)c1ccc(Cn2cc(C(F)(F)F)ccc2=O)cc1 | inactive
CCn1c(=O)c2cc(C(=O)Nc3cccc(C(C)=O)c3)sc2c2ccccc21 | inactive

Structure (SMILES) | Potency
Cc1ccnc(Nc2nc3ccccc3s2)n1 | inactive
C[n+]1ccc(/C=C/c2c[nH]c3ccccc23)cc1 | 0.562 µM (active)
C=C/C1=C/Cc2ccccc2[C@H](C[N+](=O)[O-])C(C(=O)OC)(C(=O)OC)C1 | inactive
S=c1[nH]nc(-c2ccccc2)n1/N=C/c1c[nH]c2ccccc12 | inactive
CC#CC[N+](C)(C)CCCCCC | inactive
NCCC(=O)c1ccccc1N | inactive
Cc1ccccc1C(=O)Nc1ccc(N2CCCCCC2)cc1 | inactive
Cc1nn(C)cc1N1C(=O)c2cccc3c(N)ccc(c23)C1=O | 14.1 µM (active)
CC(=O)Nc1ccc(NC(=O)COc2ccc(S(=O)(=O)NC(C)c3ccccc3)cc2)cc1 (stereo unspecified) | inactive
Cc1cc2nc3c(=O)n(Cc4ccccc4)c(=O)[nH]c3nc2cc1N | 12.6 µM (active)
CCCCNC(=O)Nc1c(C)cc(SC#N)cc1C | inactive
O=c1[nH]n(-c2ccc([N+](=O)[O-])cc2)c(=O)c2ccccc12 | 14.1 µM (active)
O=C(CCCNS(=O)(=O)c1cccc2nsnc12)NCCN1CCN(c2ccccc2F)CC1 | inactive
CCOC(=O)/C(C#N)=C/c1ccc(N2CCCCC2)cc1 | inactive
CN(C)C(=O)c1coc2nc3ccccc3nc12 | inactive
COC(=O)[C@@H]1CC2=CC(=O)CC[C@]2(C)[C@@]23O[C@@H]2C[C@@]2(C)[C@@H](CC[C@@]24CCC(=O)O4)[C@H]13 | inactive
COc1ccc(-c2nc(CS(=O)CC(=O)NCc3ccccn3)c(C)o2)cc1 (stereo unspecified) | 14.1 µM (active)
CCOC(=O)C1(CC2CCCCO2)CCN(Cc2nc(-c3cccs3)oc2C)CC1 (stereo unspecified) | inactive
Nc1ccc2nc3c(=O)[nH]c(=S)[nH]c3nc2c1 | 14.1 µM (active)

From PubChem BioAssay AID880 (National Center for Advancing Translational Sciences (NCATS), 2007)
